Smad3 FoxH1 inh = Smad3/FoxH1 peptide binding inhibitors, primary screen, biochemical, TR-FRET; 88,000 compounds, 0.29% hits; TR-FRET Smad3/Dy647-FoxH1 peptide binding, europium anti-His; inhibition, % at 25 µM; Mothers against decapentaplegic homolog 3 (Homo sapiens), P84022;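 active means compounds that reduce the energy-transfer binding signal between the protein and its labelled peptide by more than half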
ERb coact inh = inhibitors of ERβ-SRC1 coactivator interaction, primary screen, biochemical, TR-FRET, ERβ LBD, SRC-1 peptide. inhibition, % at 25.6 µM. 86,000 compounds, 1.3% hits. Estrogen receptor beta (Homo sapiens), Q92731. TR-FRET ER-beta LBD / SRC1-Cy5 peptide binding; receptor agonist-loaded with 1 µM estradiol;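 active means compounds whose percent inhibition of the receptor-coactivator binding signal exceeds about 50% in the single-dose screen, limit read from the data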
ERa SRC1 pot = enhancers of ERα–SRC-1 coactivator binding, primary screen, biochemical, TR-FRET, ERα LBD, low estradiol; Estrogen receptor (Homo sapiens), P03372; coactivator binding (% of control), % at 25.6 µM; TR-FRET ERalpha-LBD/SRC-Cy5 coactivator binding, 2 h; 100 = basal binding, no effect; 86,000 compounds, 1.3% hits; AID 639, 2007; in the data active means activity above about 200%;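 further: binding measured in presence of low estradiol as agonist stimulus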
Target sequence (P03372 whole entry, looked up, the tested form may be a part): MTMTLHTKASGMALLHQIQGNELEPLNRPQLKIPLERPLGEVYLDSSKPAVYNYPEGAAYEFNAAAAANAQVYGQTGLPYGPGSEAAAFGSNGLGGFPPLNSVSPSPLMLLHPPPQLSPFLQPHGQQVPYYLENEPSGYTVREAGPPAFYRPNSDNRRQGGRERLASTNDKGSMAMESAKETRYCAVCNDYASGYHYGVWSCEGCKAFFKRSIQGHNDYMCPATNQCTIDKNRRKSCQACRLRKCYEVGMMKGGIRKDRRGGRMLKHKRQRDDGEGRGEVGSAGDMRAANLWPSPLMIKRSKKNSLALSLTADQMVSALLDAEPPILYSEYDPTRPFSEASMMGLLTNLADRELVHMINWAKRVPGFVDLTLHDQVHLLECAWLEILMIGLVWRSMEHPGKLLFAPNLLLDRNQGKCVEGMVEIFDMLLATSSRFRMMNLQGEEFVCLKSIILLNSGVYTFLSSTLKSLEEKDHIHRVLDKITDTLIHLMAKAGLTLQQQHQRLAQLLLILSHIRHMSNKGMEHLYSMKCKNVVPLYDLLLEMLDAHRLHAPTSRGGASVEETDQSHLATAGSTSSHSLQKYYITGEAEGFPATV
Calb biofilm kill = clotrimazole potentiators killing Candida biofilms, primary screen, with clotrimazole, Alamar Blue | 85,000 compounds, 0.14% hits | C. albicans biofilm + clotrimazole | inhibition, % at 6 µM | AID 834, 2007;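 active means inhibition above 20%; inactive means inhibition below 20%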;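 further: preformed 24 hr biofilms exposed to compound for 48 hr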
ERa SRC1 inh = ERα–SRC-1 coactivator interaction inhibitors, primary screen, biochemical, TR-FRET, ERα LBD, estradiol-bound; Estrogen receptor (Homo sapiens), P03372; TR-FRET ER-alpha LBD / SRC-1 peptide; inhibition, % at 25.6 µM; 86,000 compounds, 1.7% hits; in the data active means inhibition above about 50%
Hits are given with their value; - = inactive; . = no result shown; + = active, no number; [ ] = dose if it differs, or a comment. In the library only some 3.6% were active in any assay of this set; here they are far more common.

SMILES	Smad3 FoxH1 inh	ERb coact inh	ERa SRC1 pot	Calb biofilm kill	ERa SRC1 inh
CCOC(=O)c1cccc(NC(=O)c2ccco2)c1	-	-	-	-	-
N#C/C(=C(/O)COC(=O)CCCNC(=O)c1ccc(Cl)cc1)c1nc2ccccc2[nH]1	-	-	-	-	52[fluorescence artefact?]
CN(C)Cc1c[nH]c2nc[nH]c(=O)c12	67.6	.	.	.	.
Cc1cc2cc(CNC(=O)c3ccc4c(c3)OCO4)ccc2[nH]1	-	-	-	-	-
CCN(CC)c1ccc(/C=c2\sc3nnc(-c4ccccc4Cl)n3c2=O)cc1	-	-	-	-	-
CCc1nc(SCC(=O)Nc2ccc3c(c2)OCCO3)c2oc3ccccc3c2n1	-	57[fluorescence artefact?]	233[fluorescence artefact?]	-	64[fluorescence artefact?]
COc1ccc(-c2ccc(C#N)c(SCC(=O)Nc3sc4c(c3C#N)CCC4)n2)cc1OC	-	65[fluorescence artefact?]	-	-	84[fluorescence artefact?]
O=C(Nc1nccs1)C1CCN(S(=O)(=O)c2cccnc2)CC1	-	-	-	21	-
CCOCCCn1c(=N)c(C(=O)NCc2ccc3c(c2)OCO3)cc2c(=O)n3ccccc3nc21	-	-	-	-	-
OC1(c2cccc(C(F)(F)F)c2)CCNCC1	-	69.9[fluorescence artefact?]	-	-	-
COc1cc(C(=O)Nc2ccc(-c3nc4cc(C)ccc4o3)c(O)c2)cc(OC)c1OC	-	-	245.9	-	-
Cc1ccc(N2CCN(CCC(=O)O)CC2)cc1	-	.	.	.	.
O=C1c2ccccc2CC1(Cc1ccccc1)Cc1ccccc1	-	-	279	-	-
O=C(NNC(=O)c1cnccn1)c1cccc([N+](=O)[O-])c1	-	-	-	-	-
Cc1ccc(-c2nn(CC(=O)NC(C)c3ccccc3)c(=O)c3ccccc23)cc1 (centres undefined)	-	-	207.5[fluorescence artefact?]	-	-
CN(CCOC(=O)c1ccco1)Cc1ccccc1	-	-	-	70	-
Cc1ccc(/C=c2/sc3nnc(-c4ccccc4Cl)n3c2=O)o1	-	-	-	-	58[fluorescence artefact?]
O=C(Nc1ccccc1)c1ccc(NC2CCCCC2)c(S(=O)(=O)N2CCOCC2)c1	-	-	-	-	-
NS(=O)(=O)c1ccc(N=Nc2ccc[nH]c2=O)cc1	-	.	.	.	.
COc1ccc(N2CSC3=C(C#N)C(c4cc(OC)c(OC)cc4OC)CC(=O)N3C2)c(OC)c1 (centres undefined)	-	-	-	-	55[fluorescence artefact?]
COc1ccccc1N1CCN(C(=O)c2ccc3nc(-c4ccco4)c(-c4ccco4)nc3c2)CC1	-	66	-	-	68[fluorescence artefact?]
O=C(Cc1cccs1)Nc1nnc(-c2ccncc2)s1	-	-	-	-	-
CCNC(=O)c1cc(Br)ccc1Cl	-	-	-	-	-
Cn1cnc2c1c(=O)n(CC(O)CO)c(=O)n2C (centres undefined)	-	-	-	-	-
O=C(Nc1ccccc1)c1ccc(N2CCN(c3ccccc3)CC2)c(S(=O)(=O)N2CCOCC2)c1	-	-	405.4[fluorescence artefact?]	-	-
SMILES	Smad3 FoxH1 inh	ERb coact inh	ERa SRC1 pot	Calb biofilm kill	ERa SRC1 inh
CC(C)Sc1nnc([C@H](Cc2c[nH]c3ccccc23)NC(=O)OC(C)(C)C)o1	-	-	-	-	-
Cc1cc(C)nc(SCCc2cccc[n+]2C)n1	-	.	.	.	.
CC1=NN(c2ccc(S(=O)(=O)O)cc2)C(=O)/C1=C\c1ccc(Cl)cc1	-	.	.	.	.
COc1ccc(-n2c(SCC(=O)NCc3ccco3)nc3c([nH]c4ccccc43)c2=O)cc1	-	-	-	-	-
COc1ccc(C)cc1S(=O)(=O)N1c2ccccc2CC1C (centres undefined)	-	-	-	-	-
Nc1nc(SCc2ccccc2Cl)cc(C(=O)O)n1	-	.	.	.	.
N#Cc1ccsc1NC(=O)CSc1ncnc2ccccc12	-	61	-	-	91[fluorescence artefact?]
CCc1ccc(C(=O)c2cncc(Br)c2)cc1	-	-	-	-	-
O=C(O)[C@@H]1[C@H](C(=O)NCc2cccnc2)[C@@H]2C=C[C@H]1O2	-	.	.	.	.
CCc1cccc(NC(=O)CS(=O)Cc2nc(-c3ccc(C)cc3)oc2C)c1 (centres undefined)	-	-	-	-	-
CCOC(=O)C1=C(O)/C(=C\c2ccc(OC)c(OC)c2)N=C1C	-	-	-	-	-
Nc1c(N2CCCC2)cc(Cl)c2nonc12	58	-	-	-	-
Clc1ccc2oc(-c3ccccc3)nc2c1	-	56.9[fluorescence artefact?]	-	-	-
CCCN1CNC(=S)N(c2cccc(C)c2C)C1	-	-	-	-	-
O=C(O)CSCCC(=O)Nc1ccc(F)cc1	-	-	-	-	-
CCOC(=O)c1cc2sc(C)cc2n1CC(=O)NCCc1ccccc1	-	-	932[fluorescence artefact?]	-	-
COc1ccc(C(=O)NC(=O)Nc2cc(C)ccn2)cc1	-	-	210.0	-	-
COc1ccc(C(=O)N2CCC(C(=O)Nc3ccccc3OC)CC2)cc1	-	-	222.7[fluorescence artefact?]	-	-
Brc1ccc(-c2nnc(-c3cccnc3)c3conc23)cc1	-	-	-	-	69
N#Cc1c(N)nc2c(c1-c1ccc3c(c1)OCO3)CCCCCC2	-	-	-	-	-
CCCCCCN=CC1=C(O)C(C(=O)OC)C(C)(C)CC1=O (centres undefined)	-	60.2	-	-	-
C=CCNC(=O)c1ccc(Cn2c(=S)[nH]c3cc4c(cc3c2=O)OCO4)cc1	-	-	-	-	-
COC(=O)c1ccc(OC(=O)c2ccc(OCc3c(C)noc3C)c(OC)c2)cc1	-	-	280[fluorescence artefact?]	-	51[fluorescence artefact?]
CC(=O)c1cccc(NC(=O)C2CCCCC2)c1	-	-	263	.	-
C[C@]12CC[C@H]3C(=CCc4cc(O)ccc43)[C@@H]1CCC2=O	-	-	206	-	-
SMILES	Smad3 FoxH1 inh	ERb coact inh	ERa SRC1 pot	Calb biofilm kill	ERa SRC1 inh
[O-]/C(=C(\C(=S)Nc1cccc2ccccc12)[n+]1ccccc1)c1ccc2c(c1)OCCO2	-	-	-	-	-
Cc1ccc(-c2nn3c(C)nnc3s2)cc1NC(=O)c1ccc(-c2ccc(Cl)cc2Cl)o1	-	-	-	-	67.4[fluorescence artefact?]
COc1cc(C(=O)NCc2ccc(C)cc2)ccc1OCc1c(C)noc1C	-	-	-	-	-
Cc1nc(SCC(=O)NCc2ccccc2)c2oc3ccccc3c2n1	-	-	+[fluorescence artefact?]	-	-
C=CCn1c(C)cc(C(=O)CSc2n[nH]c(N)n2)c1C	-	-	-	-	-
O=C(Nc1nc(-c2cc3ccccc3oc2=O)cs1)c1ccco1	-	-	279.8[fluorescence artefact?]	-	-
CCOC(=O)c1cc(OC(=O)c2ccccc2OC)n(-c2ccccc2)n1	-	-	-	-	74.3[fluorescence artefact?]
CC(=O)Oc1ccc(CCC(C)OC(C)=O)cc1 (centres undefined)	-	-	-	-	-
CCOc1ccccc1NC(=O)Cn1nnc(-c2ccc(OCC)c(OCC)c2)n1	-	-	-	-	53[fluorescence artefact?]
